High-throughput results (PubChem BioAssay)
Sampled rows, rich in hits. Any-hit rate of the full collection: about 2.9%.
PLCg1 inh: PLC-gamma1 (human) inhibition, primary screen | P19174 | purified PLC-gamma1, fluorogenic substrate, fluorescence | inhibition, % at 12.2 µM | 370,000 tested, 0.84% active; in the data active = inhibition above about 9.5%
ADAM10 inh: inhibitors of human ADAM10; O14672; recombinant ADAM10, EDANS/DABCYL FRET peptide cleavage, 3 h; inhibition, % at 7 µM; 370,000 tested, 0.62% active; AID 720582;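 active = inhibition above a per-campaign cutoff equal to the mean of compounds falling between control-based bounds plus 3 SD, cut at about 20% in these data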;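 note: 0% = DMSO wells while the 100% control is not disclosed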
proKLK7 act: proKLK7 (human) activation, primary screen; P49862; purified proKLK7, EDANS-DABCYL substrate fluorescence; 100% is mature enzyme control, 0% vehicle; activation, % at 7 µM; 370,000 tested, 0.9% active; AID 652039;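 active = activation above the mean of all tested compounds plus 3 SD, computed per campaign excluding outliers beyond control limits, cut at about 13% in these data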
Target sequence (P49862 whole entry, looked up): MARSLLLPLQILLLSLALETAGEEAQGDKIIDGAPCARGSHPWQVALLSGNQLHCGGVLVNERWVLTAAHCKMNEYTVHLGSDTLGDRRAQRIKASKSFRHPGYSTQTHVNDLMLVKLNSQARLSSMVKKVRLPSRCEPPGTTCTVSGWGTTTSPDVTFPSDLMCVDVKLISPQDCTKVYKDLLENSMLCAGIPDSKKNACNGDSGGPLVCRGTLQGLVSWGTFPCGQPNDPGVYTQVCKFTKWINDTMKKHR
ADAM17 inh: inhibits human ADAM17; P78536; recombinant ADAM17, EDANS/DABCYL FRET peptide cleavage; inhibition, % at 6.95 µM; 370,000 tested, 0.83% active;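 active = inhibition above the mean of compounds lying between control limits plus 3 SD, set per campaign, cut at about 8.5% in these data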;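 note: 0% = DMSO-only wells as the low control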
PLC-beta3 inh: blocks human PLC-beta3 enzyme activity; Purified PLC-beta3, fluorogenic substrate, fluorescence; 370,000 tested, 0.18% active; Q01970; inhibition, % at 12.2 µM; in the data active = inhibition above about 11%;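 note: 0% = median of compound wells on plate and 100% = full blocker control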
KLK7 act conf: proKLK7 activation, confirmation. shares compounds with proKLK7 act. purified proKLK7, EDANS-DABCYL substrate fluorescence; scaled: vehicle 0, mature enzyme 100. activation, % at 7 µM. 3,200 tested, 68% active. AID 686949;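 active = activation, as change over the incubation, above the mean of all tested compounds plus 3 SD, cut at about 13% in these data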
EDANS interfere: counter-screen for kallikrein-7 activators: EDANS-DABCYL optical interference; shares compounds with proKLK7 act; EDANS-DABCYL substrate fluorescence interference, no enzyme, 4 h; solvent 0%, active enzyme control 100%; activation, % at 7 µM; 3,200 tested, 80% active; AID 686952;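 active = activation above the all-compound mean plus 3 SD, ignoring values outside control-based bounds, cut at about 4.8% in these data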;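 note: value is the 4 h activation minus the activation read at time zero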
EDANS interf: EDANS fluorescence interference in dose response, no enzyme; shares compounds with proKLK7 act; EDANS-DABCYL peptide fluorescence interference; EC50, µM; 250 tested, 20% active; AID 720493;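 active = compounds that raise the fluorescence signal in this interference counterscreen, with EC50 at or below 10 µM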;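 note: intact quenched peptide substrate alone read at 355 nm excitation and 520 nm emission; signal is fluorescence gain from T0 to T4 after four hours at room temperature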
Starred values were filed as active, the others as inactive; i = inactive; · = no result given.

SMILES | PLCg1 inh | ADAM10 inh | proKLK7 act | ADAM17 inh | PLC-beta3 inh | KLK7 act conf | EDANS interfere | others
CCCCn1c(=O)n(CC(=O)Nc2c(CC)cccc2CC)c(=O)c2c1nc(CO)n2CCC | 2 | -3 | 0 | -2 | 4 | · | ·
CC1(C)CC(C(=O)Nc2ccccc2)C(=O)O1 (stereo not drawn) | -1 | 2 | 0 | -7 | 1 | · | ·
COc1ccc(-c2ccc3nnc(SCC(=O)NCC4CCCO4)n3n2)cc1 (stereo not drawn) | i | i | 22* | -137 | i | 31* | 18* | EDANS interf=>70
Cc1c(Cl)c(=O)oc2cc(OC(C)C)ccc12 | -270 | i | 15* | i | -305 | 1 | 3
FC(F)(F)c1ccc(Cn2ccc3ccc(-c4ccc5ccn(Cc6ccccc6)c5c4)cc32)cc1 | -62 | -23 | -1 | -8 | -60 | · | ·
CCCc1cc(NCCN(C)C)n2c(nc3ccccc32)c1C#N | i | i | 57* | i | i | 20* | 6.5* | EDANS interf=>70
Cc1cc(=O)oc2c3c(cc(OCC(=O)Nc4ccc(CCO)cc4)c12)OC(C)(C)CC3 | i | i | -38 | i | i | · | ·
CCOC(=O)CC(=O)CSc1nc2c(cc1C#N)CCCCC2 | -111 | -90 | 29* | -29 | -136 | 59* | 62*
O=C(CN1CCOCC1)Nc1nc(-c2ccc(Cl)cc2)cs1 | 2 | 5 | 0 | -2 | 6 | · | ·
COc1ccc(C2C(C(=O)N3CCN(c4ccccc4Cl)CC3)CC(=O)N2c2ccc(OC)cc2)cc1 (stereo not drawn) | -4 | 1 | 0 | 2 | 1 | · | ·
O=C(COc1ccc(Br)cc1Br)NC(=O)NC1CCCC1 | 2 | 11 | 0 | 4 | 2 | · | ·
COc1ccc2nc(NC(=O)c3cccs3)sc2c1 | -161 | -358 | 25* | -166 | -182 | 2 | 1
O=C1NC[C@H](CCCCN2C[C@H](Cc3ccc(O)cc3)N(CCc3ccc(O)cc3)C(=O)C2=O)N(CCc2ccc(O)cc2)C1=O | 1 | -15 | 0 | -1 | -1 | · | ·
CCOC(=O)N1CCN(C(=O)c2cc3c(s2)-c2ccccc2OC3)CC1 | i | i | 32* | i | i | -12 | 2
Cn1nc(C(C)(C)C)cc1NC(=O)C1(C)CCN1C(=O)Cc1ccc(-c2ccccc2)cc1 (stereo not drawn) | 1 | 12 | 0 | 6 | 1 | · | ·
CSc1ccc(-c2cc3c(c4c2ccn4C)C2CCC3O2)cc1 (stereo not drawn) | -188 | i | -10 | -231 | -268 | · | ·
O=C(c1ccccc1)c1ccc(OCCO)cc1 | 0 | -3 | 0 | 0 | 0 | · | ·
COc1ccc(-n2c(=O)c3c4c(sc3n(CC(=O)NCC3CCCO3)c2=O)CN(C(C)=O)CC4)cc1OC (stereo not drawn) | 3 | 3 | 0 | -3 | 0 | · | ·
Cn1cccc1C=NNC(=O)c1cc(-c2ccc(Cl)cc2)n[nH]1 | -7 | -5 | 0 | -1 | -20 | · | ·
Cn1c(Cc2cccs2)nnc1SCC(=O)Nc1ccc(OCc2ccccc2)cc1 | 2 | 11 | 0 | 2 | 6 | · | ·
CCN(C(=O)COC(=O)c1ccccc1NCCO)C1CCS(=O)(=O)C1 (stereo not drawn) | i | i | 25* | i | i | 32* | 35*
COC(=O)C1CN(Cc2ccc(OC)cc2)CCS(=O)(=O)N1Cc1ccccc1 (stereo not drawn) | 0 | -4 | 0 | -4 | 0 | · | ·
CCOC(=O)N1CCC2(CC1)CC(=O)c1c(ccc3oc(C(=O)O)c(C)c13)O2 | -319 | i | 18* | -449 | -371 | 46* | 34* | EDANS interf=>70
CC(C)c1cccc(-c2csc(C(O)c3ccco3)n2)c1 (stereo not drawn) | -13 | -7 | -2 | -5 | -21 | · | ·
CCN(c1cccc(C)c1)S(=O)(=O)c1ccc2c3c(cccc13)C(=O)N2 | -165 | -15 | -1 | -7 | -200 | · | ·
SMILES | PLCg1 inh | ADAM10 inh | proKLK7 act | ADAM17 inh | PLC-beta3 inh | KLK7 act conf | EDANS interfere | others
Nc1ccc2nn(-c3ccccc3)nc2c1 | i | -318 | 30* | -96 | i | 66* | 68*
CCOc1ccccc1Oc1c(C)oc2c(CN3CCN(CCO)CC3)c(O)ccc2c1=O | i | i | 129* | i | i | 68* | 66*
C[C@@H]1COc2cc(Br)ccc2S(=O)(=O)N1Cc1cn(Cc2ccc(Br)cc2)nn1 | 2 | -5 | 0 | -3 | 0 | · | ·
CC(=O)N1CC=C2C(C#N)=C(N)C(C#N)(C#N)[C@H](c3ccoc3)[C@H]2C1 | -80 | -139 | 16* | -48 | -124 | 16* | 17*
O=C(Nc1ccccc1)Nc1cccc(-c2cn3cccnc3n2)c1 | -13 | -52 | 1 | -21 | -24 | · | ·
Cc1cc(N2CCOCC2)nc2ccc(NC(=S)N3CCCCC3C)cc12 (stereo not drawn) | i | i | 21* | -348 | i | 12 | 15*
Cc1cc(F)ccc1S(=O)(=O)N1CCCOC1CNC(=O)C(=O)NCCc1c[nH]c2ccccc12 (stereo not drawn) | 5 | 6 | 0 | 3 | -6 | · | ·
CS(=O)(=O)NN1C(=O)c2ccccc2NC1c1c[nH]c2ccccc12 (stereo not drawn) | -122 | -184 | 14* | -54 | -158 | 1 | 2
c1ccc(-c2nc3ccccc3nc2-c2ccc(CN3CCC(c4nc5ccccc5[nH]4)CC3)cc2)cc1 | -7 | -70 | -3 | -12 | -8 | · | ·
N=C1/C(=C/c2cccn2Cc2ccc(F)cc2)C(=O)N=C2SC=CN12 | -9 | -16 | 28* | -4 | -22 | 10 | 5.6*
CC(C)C[C@H](NC(=O)c1[nH]cnc1C(=O)N[C@@H](Cc1ccccc1)C(=O)OC(C)(C)C)C(=O)OC(C)(C)C | 2 | 7 | 0 | -2 | 3 | · | ·
CCc1cc2c3c(c(=O)oc2cc1O)CCCC3 | i | i | 54* | i | i | 62* | 66*
CC1(Cc2cccc(F)c2)C(=O)Nc2ccc(OC(F)(F)F)cc21 (stereo not drawn) | 0 | 10 | -1 | 4 | -2 | · | ·
COc1ccc(CCNC(=O)COC(=O)c2ccccc2NCCO)cc1OC | i | i | 19* | i | i | 26* | 34*
O=C(CSc1nnc(-c2cccnc2)n1C1CCCCC1)NC1CCCCCC1 | 2 | -2 | -1 | 1 | 1 | · | ·
CC(=O)c1ccc(-c2cccs2)s1 | i | i | 63* | i | i | 63* | 69*
CC(C)CNS(=O)(=O)c1cc(C(=O)OCC(=O)c2ccc3c(c2)OCCO3)c(Cl)cc1Cl | 3 | 14 | -1 | 8 | 3 | · | ·
CCCCOC(=O)Oc1ccc2c(=O)c(Oc3cccc(C)c3)coc2c1 | -472 | -432 | 43* | -128 | i | 85* | 65* | EDANS interf=8.2*
COc1ccc(C2Nc3ccccc3C(=O)N2Cc2ccccc2)cc1COc1ccc(NC(C)=O)cc1 (stereo not drawn) | -268 | i | · | -235 | -374 | · | ·
